According to PubChem BioAssay (Tox21):
Results filed as inconclusive are left out. Entries that show only a call come without a potency. Values without a mark were called inactive. Active and inactive are the calls of the source. Unless noted, calls come from the whole dose curve; as a rule, active = well fitted curve in the direction sought with a large enough effect in the repeat runs; inconclusive = weak or mixed curves; inactive = no such curve, though single readings can be large; an effect the other way counts as inactive or inconclusive.

Assays:
[1] = qHTS assay to identify small molecule agonists of the estrogen related receptor (ERR) signaling pathway (AID 1224820)
Method in brief: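 An ERR cell line provided by NTP was seeded at 2,000 cells per well and allowed to settle for 6 h before compounds in DMSO were added. After 18 h at 37 C, luciferase activity was measured by One-Glo luminescence.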

[2] = qHTS assay to identify small molecule agonists of the estrogen related receptor signaling pathway with the pleiotropic PPARgamma coactivator (PGC) (AID 1224823); note: potency is the fitted concentration of half-maximal effect
Method in brief: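 Compounds dissolved in DMSO are added by pin tool to PGC/ERR cells that have settled for 6 h, and incubation continues 18 h at 37 C. Reporter output is measured as One-Glo luminescence.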

[3] = qHTS assay to identify small molecule antagonists of the estrogen related receptor (ERR) signaling pathway (AID 1224819; note: nearly all actives have a fitted effect of over 50% in size; note: potency is the fitted concentration of half-maximal effect)
Method in brief: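 ERR reporter cells were plated at 2,000 cells/well and left 6 h at 37 C/5% CO2 before pin-tool transfer of compounds in DMSO. After 18 h at 37 C, One-Glo was added and luminescence was read 30 min later at room temperature.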

[4] = test system: estrogen-related receptor alpha (ERRalpha) with PGC-1alpha coactivator, human; experiment: qHTS assay to identify small molecule antagonists of the estrogen related receptor signaling pathway with the pleiotropic PPARgamma coactivator (PGC) (AID 1224821; calls by dose curve;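 note: series mostly up to about 46 µM; lower luminescence signal means antagonism of PGC/ERR signalling; nearly all actives have a fitted effect of over 50% in size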)
Method in brief: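 A PGC/ERR cell line supplied by NTP is seeded, allowed 6 h at 37 C, and treated with test compounds in DMSO for 18 h. Signal is then measured as luciferase luminescence using One-Glo.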

[5] = qHTS assay to identify small molecule antagonists of the estrogen related receptor signaling pathway with the pleiotropic PPARgamma coactivator (PGC) cell viability counter screen (AID 1224822;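 note: potency is the fitted concentration of half-maximal effect; viability read after 17.5 h compound exposure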)
Method in brief: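 Viable cell signal (CellTiter-Fluor, 30 min, 37 C/5% CO2) was measured in PGC/ERR cells after a 17.5 h compound incubation.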

SMILES | Potency [1] | Potency [2] | Potency [3] | Potency [4] | Potency [5]
O=[N+]([O-])/C=C/c1ccc2c(c1)OCO2 | inactive | inactive | – | – | –
C[C@H](N)CN1CCc2ccc(Br)cc21 | – | inactive | inactive | inactive | –
C/C=C(/C)C(=O)O[C@H]1C(C)=C2[C@H]([C@@H]1OC(=O)CCCCCCC)[C@@](C)(OC(C)=O)C[C@H](OC(=O)CCC)[C@@]1(O)[C@H]2OC(=O)[C@@]1(C)O | – | inactive | 0.246 µM (active) | – | 8.1 µM (active)
CCNC(=O)[C@H]1O[C@@H](n2cnc3c(N)ncnc32)[C@H](O)C1O (stereo not given in full) | – | 0.168 µM (active) | – | inactive | –
CC(N)Cc1c[nH]c2ccc(OCc3cccs3)cc12 (stereo not given) | – | inactive | inactive | inactive | –
Cc1c2ccncc2c(C)c2c1[nH]c1ccccc12 | inactive | inactive | – | – | –
